Assay results: PMC12350791

Assays:
[1] = target: Spectrin alpha chain, non-erythrocytic 1 (UniProt Q13813); test: cross-linking mass spectrometry
Twinfilin-2 = target: T1, Twinfilin-2 (UniProt Q6IBS0); test: cross-link between two proteins; cross-linking mass spectrometry
T1 sequence: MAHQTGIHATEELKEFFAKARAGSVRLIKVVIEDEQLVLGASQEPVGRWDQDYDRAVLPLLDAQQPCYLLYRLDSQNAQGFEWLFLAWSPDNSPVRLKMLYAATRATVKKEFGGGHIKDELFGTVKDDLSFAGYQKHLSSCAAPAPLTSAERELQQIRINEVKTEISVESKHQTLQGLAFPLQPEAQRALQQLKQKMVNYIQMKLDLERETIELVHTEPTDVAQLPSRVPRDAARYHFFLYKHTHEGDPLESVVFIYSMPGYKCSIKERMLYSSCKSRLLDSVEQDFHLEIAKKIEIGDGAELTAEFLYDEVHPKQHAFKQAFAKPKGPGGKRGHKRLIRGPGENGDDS

[2] = target: Superkiller complex protein 8 (UniProt Q9GZS3); test: as above
[3] = target: ATP-dependent RNA helicase DDX24 (UniProt Q9GZR7); test: cross-linking mass spectrometry

Actin, cytoplasmic 1, P60709
listed as a hit [1]: yes
listed as a hit (Twinfilin-2): yes

RNA polymerase-associated protein CTR9 homolog, Q6PD62
listed as a hit [2]: yes

Large ribosomal subunit protein eL20, Q02543
listed as a hit [3]: yes
